# Experimental data from PMC8384837, “Expanding the binding specificity for RNA recognition by a PUF domain”.
# Legend:
# Test in all cases: yeast three-hybrid, YBZ-1, SC-Leu-His + 0.5 mM 3-AT, 4 days
# Conditions in all cases: tags: N-Gal4 AD-HA kept; label: inside an RPR1-promoter hybrid RNA with tandem MS2 sites; ssRNA
# PUM1 PUF domain R7-RHP = PUM1 PUF domain R7-RHP (Homo sapiens, UniProt Q14671 828-1176, S1079R;N1080H;E1083P)
# Summary of the method: (§1)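 Sequencing with Illumina followed PCR amplification of the repeat regions from transformants grown four days on SC-Leu (input) or SC-Leu-His + 0.5 mM 3-AT (selection). The transformants were strain YBZ-1 with a LexA–MS2 coat fusion and a HIS3 reporter, carrying Pumilio-1 PUF domain libraries and matching RNA elements. The interaction score is the log change in variant frequency from input to selection, computed in log2 with a pseudocount of 1 for absent variants.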
# PUM1 PUF domain R7-EPS = PUM1 PUF domain R7-EPS (Homo sapiens, UniProt Q14671 828-1176, S1079E;N1080P;E1083S)
# Summary of the method: as §1
# PUM1 PUF domain R7-TVR = PUM1 PUF domain R7-TVR (Homo sapiens, UniProt Q14671 828-1176, S1079T;N1080V;E1083R)
# Summary of the method: as §1
# PUM1 PUF domain R6-AYE = biological target: T1, PUM1 PUF domain R6-AYE (Homo sapiens, UniProt Q14671 828-1176, N1043A;Q1047E)
# T1 sequence: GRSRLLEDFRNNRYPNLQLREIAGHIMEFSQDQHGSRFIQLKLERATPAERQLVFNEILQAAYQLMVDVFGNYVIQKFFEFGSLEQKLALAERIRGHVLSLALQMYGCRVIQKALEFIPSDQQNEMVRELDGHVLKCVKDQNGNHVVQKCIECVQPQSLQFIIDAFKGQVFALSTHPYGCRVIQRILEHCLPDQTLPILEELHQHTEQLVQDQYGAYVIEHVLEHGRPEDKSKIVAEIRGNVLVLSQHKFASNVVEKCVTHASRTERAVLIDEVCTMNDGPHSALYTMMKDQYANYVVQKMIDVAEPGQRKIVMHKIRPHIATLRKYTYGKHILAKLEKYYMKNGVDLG
# Summary of the method: as §1
# PUM1 PUF domain R5-FRI = PUM1 PUF domain R5-FRI (Homo sapiens, UniProt Q14671 828-1176, C1007F;Q1011I)
# Summary of the method: as §1
# PUM1 PUF domain R8-NWG = PUM1 PUF domain R8-NWG (Homo sapiens, UniProt Q14671 828-1176, Y1123W;Q1126G)
# Summary of the method: as §1
# PUM1 PUF domain R3-VHP = PUM1 PUF domain R3-VHP (Homo sapiens, UniProt Q14671 828-1176, C935V;R936H;Q939P)
# Summary of the method: as §1
# PUM1 PUF domain R2-LWE = PUM1 PUF domain R2-LWE (Homo sapiens, UniProt Q14671 828-1176, N899L;Y900W;Q903E)
# Summary of the method: as §1
# PUM1 PUF domain R3-SRV = PUM1 PUF domain R3-SRV (Homo sapiens, UniProt Q14671 828-1176, C935S;Q939V)
# Summary of the method: as §1
# PUM1 PUF domain R8-RYM = PUM1 PUF domain R8-RYM (Homo sapiens, UniProt Q14671 828-1176, N1122R;Q1126M)
# Summary of the method: as §1
sequence,measurement,setting,value
GGCUAGAACUAGUGGAUCCCCCGGCGCCCGGCGGCUCGAGCCCGGGUAAGUCUAAAUAGUCUGCAUGCCGCCGGGCGCCAUGCCUGCAGGUCGACUCUAGAAAACAUG,binding signal,PUM1 PUF domain R7-RHP,4.29 log2 enrichment (interaction score)
same,binding signal,PUM1 PUF domain R7-EPS,1.4 log2 enrichment (interaction score)
GGCUAGAACUAGUGGAUCCCCCGGCGCCCGGCGGCUCGAGCCCGGGUAAGUUUAAAUAGUCUGCAUGCCGCCGGGCGCCAUGCCUGCAGGUCGACUCUAGAAAACAUG,binding signal,PUM1 PUF domain R7-EPS,5.7 log2 enrichment (interaction score)
same,binding signal,PUM1 PUF domain R7-TVR,4.91 log2 enrichment (interaction score)
GGCUAGAACUAGUGGAUCCCCCGGCGCCCGGCGGCUCGAGCCCGGGUAAGUGGAAAUAGUCUGCAUGCCGCCGGGCGCCAUGCCUGCAGGUCGACUCUAGAAAACAUG,binding signal,PUM1 PUF domain R6-AYE,3.94 log2 enrichment (interaction score)
GGCUAGAACUAGUGGAUCCCCCGGCGCCCGGCGGCUCGAGCCCGGGUAAGUGAAAAUAGUCUGCAUGCCGCCGGGCGCCAUGCCUGCAGGUCGACUCUAGAAAACAUG,binding signal,PUM1 PUF domain R6-AYE,6.06 log2 enrichment (interaction score)
GGCUAGAACUAGUGGAUCCCCCGGCGCCCGGCGGCUCGAGCCCGGGUAAGUGUAAAUAGUCUGCAUGCCGCCGGGCGCCAUGCCUGCAGGUCGACUCUAGAAAACAUG,binding signal,PUM1 PUF domain R5-FRI,1.55 log2 enrichment (interaction score)
same,binding signal,PUM1 PUF domain R8-NWG,3.93 log2 enrichment (interaction score)
same,binding signal,PUM1 PUF domain R3-VHP,3.02 log2 enrichment (interaction score)
same,binding signal,PUM1 PUF domain R2-LWE,4.67 log2 enrichment (interaction score)
same,binding signal,PUM1 PUF domain R3-SRV,3.25 log2 enrichment (interaction score)
GGCUAGAACUAGUGGAUCCCCCGGCGCCCGGCGGCUCGAGCCCGGGUAAGUGUUAAUAGUCUGCAUGCCGCCGGGCGCCAUGCCUGCAGGUCGACUCUAGAAAACAUG,binding signal,PUM1 PUF domain R5-FRI,1.47 log2 enrichment (interaction score)
GGCUAGAACUAGUGGAUCCCCCGGCGCCCGGCGGCUCGAGCCCGGGUAAGCGUAAAUAGUCUGCAUGCCGCCGGGCGCCAUGCCUGCAGGUCGACUCUAGAAAACAUG,binding signal,PUM1 PUF domain R8-RYM,4.93 log2 enrichment (interaction score)
GGCUAGAACUAGUGGAUCCCCCGGCGCCCGGCGGCUCGAGCCCGGGUAAGUGUAAGUAGUCUGCAUGCCGCCGGGCGCCAUGCCUGCAGGUCGACUCUAGAAAACAUG,binding signal,PUM1 PUF domain R3-SRV,1.79 log2 enrichment (interaction score)
GGCUAGAACUAGUGGAUCCCCCGGCGCCCGGCGGCUCGAGCCCGGGUAAGUGUAAUUAGUCUGCAUGCCGCCGGGCGCCAUGCCUGCAGGUCGACUCUAGAAAACAUG,binding signal,PUM1 PUF domain R3-SRV,2.15 log2 enrichment (interaction score)
GGCUAGAACUAGUGGAUCCCCCGGCGCCCGGCGGCUCGAGCCCGGGUAAGUGUCAAUAGUCUGCAUGCCGCCGGGCGCCAUGCCUGCAGGUCGACUCUAGAAAACAUG,binding signal,PUM1 PUF domain R5-FRI,2.41 log2 enrichment (interaction score)
GGCUAGAACUAGUGGAUCCCCCGGCGCCCGGCGGCUCGAGCCCGGGUAAGUGUAAAAAGUCUGCAUGCCGCCGGGCGCCAUGCCUGCAGGUCGACUCUAGAAAACAUG,binding signal,PUM1 PUF domain R2-LWE,7.67 log2 enrichment (interaction score)
GGCUAGAACUAGUGGAUCCCCCGGCGCCCGGCGGCUCGAGCCCGGGUAAGUGUAAAGAGUCUGCAUGCCGCCGGGCGCCAUGCCUGCAGGUCGACUCUAGAAAACAUG,binding signal,PUM1 PUF domain R2-LWE,6.63 log2 enrichment (interaction score)
